Test [1] relates to Zika virus NS2B-NS3 protease (linked construct). Kind of test: Primary screen NINDS Rhodamine qHTS for Zika virus inhibitors (AID 1347160). Further: nearly all actives have a fitted effect of over 55% in size. The essentials:
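Purified NS2B-NS3 protease with the NS2B hydrophilic domain joined by a flexible linker (25 nM) in 10 mM Tris-HCl pH 8.0, 0.01% Tween 20, preincubated 15 min at RT with compound; Rhodamine110 peptide substrate 1.5 µM; fluorescence change over 15 min; 4-parameter Hill fit.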
(Quantitative high-throughput screening tests each substance at several concentrations.)

The target in test [2] is Luciferin 4-monooxygenase (Photinus pyralis) (UniProt P08659). The test is described as follows: Primary firefly luciferase (FLuc) qHTS assay for identification of artifact compounds. (AID 1845220). Further: nearly all actives have a fitted effect of over 60% in size. The essentials:
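Titrated compounds were incubated 15 min at RT, protected from light, with luciferin and ATP at 10 uM; reaction started with 10 nM FLuc, luminescence imaged at 5 min, and concentration-response fitted by Hill equation.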

Test [3] is described as follows: Primary fluorescence-based thiol-reactive (MSTI) qHTS assay for identification of artifact compounds. (AID 1845221).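 Further: thiol-reactive compounds lower the probe fluorescence signal; nearly all actives have a fitted effect of over 65% in size.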 In outline: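 Reactivity toward the thiol probe MSTI (4 uM) is scored by fluorescence at Ex/Em 525/598 nm after 1 h at room temperature. Acetyl-MSTI and MSTI define the activity scale.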
The subject of test [4] is Nanoluciferase (engineered Oplophorus gracilirostris luciferase). The test is described as follows: Primary Nanoluciferase (NLuc) qHTS assay for identification of artifact compounds. (AID 1845222).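 Further: NLuc secreted into diluted conditioned medium of S16 cells; 0% = DMSO and -100% = no enzyme.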 In outline: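 qHTS format, against NLuc in S16 cell-conditioned medium. Nano-Glo substrate 1:100 was added after 15 min at room temperature. Luminescence was taken after a further 5 min.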

The next test relates to CASKI. Kind of test: Primary qHTS to identify gynecologic anti-cancer compounds using libraries of approved drugs and bioactive compounds (AID 1345084). Further: nearly all actives have a fitted effect of over 55% in size. Further: potency means the concentration at half of the fitted maximal effect. As to conditions: Gynecologic cancer cell panel viability, ATPlite luminescence, 48 h; series mostly up to 57.5 µM. In outline:
(§1)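 Measured: luminescence after ATPlite addition (15 min, RT). Exposure: 48 h, 37 C, 5% CO2.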

The subject of another test is Es-2. Described as above. The following applies: Gynecologic cancer cell panel viability, ATPlite luminescence, 48 h; series mostly up to 57.5 µM. The essentials: as §1
Another test deals with HeLa. The test is described as above. As to conditions: Gynecologic cancer cell panel viability, ATPlite luminescence, 48 h; series mostly up to 57.5 µM. In outline: as §1
A general note: In ATP-based viability assays light output follows the ATP content of the culture.

A further test relates to Hek293T. The test is described as above. As to conditions: Gynecologic cancer cell panel viability, ATPlite luminescence, 48 h, control line for the selectivity index; series mostly up to 57.5 µM. In outline: as §1
The subject of a further test is JEG-3. The description is as above. The following applies: Gynecologic cancer cell panel viability, ATPlite luminescence, 48 h; series mostly up to 57.5 µM. In outline:
as §1

For the next test, the system named is Tov112D. The description is as above. The following applies: Gynecologic cancer cell panel viability, ATPlite luminescence, 48 h; series mostly up to 57.5 µM. In outline:
as §1

In test [5] the target is Calcium and integrin-binding protein 1 (Homo sapiens) (UniProt Q99828). Kind of test: Primary qHTS for Identification of Calcium Integrin Binding Protein 1 (CIB1) Competitor (AID 1508620). Further: top concentration of the series differs between compounds; on the % scale 0 is the no-effect control and ±100 the full control effect. In outline: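 Fluorescence polarization competition: GST-tagged CIB1 (1 uM final) preincubated with compound 15 min at room temperature, then FITC-labelled alphaIIb peptide (100 nM final) added. After 15 min at room temperature, polarization read at Ex 480/Em 540.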
Sequence of Calcium and integrin-binding protein 1 (Homo sapiens) (Q99828 whole entry, looked up): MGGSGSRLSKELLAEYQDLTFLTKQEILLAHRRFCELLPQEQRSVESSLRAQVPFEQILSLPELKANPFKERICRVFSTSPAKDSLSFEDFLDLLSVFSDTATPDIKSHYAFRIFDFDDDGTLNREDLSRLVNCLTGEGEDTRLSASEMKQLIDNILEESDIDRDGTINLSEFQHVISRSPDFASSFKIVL

The nature of test [6]: Primary qHTS for inhibitors of nuclear receptor binding SET domain protein 2 (NSD2) in an isogenic RCH-ACV NSD2 p.E1099K mutant (9B) (AID 1645876). Further: potency means the concentration at half of the fitted maximal effect; nearly all actives have a fitted effect of over 70% in size.
The target of test [7] is Glutathione peroxidase 1 (Homo sapiens) (UniProt P07203). The test is described as follows: Primary qHTS Assay for Inhibitors of Recombinant Selenoprotein Glutathione Peroxidase 1 (GPX1) (AID 1845191). Further: nearly all actives have a fitted effect of over 65% in size. Further: potency means the concentration at half of the fitted maximal effect. In outline:
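GR-coupled assay: compounds preincubated 30 min at room temperature with GPX1, then reaction started with CHP; final 10 nM GPX1, 1 mM GSH, 0.5 mM CHP, 0.5 mM NADPH, 100 nM GR, 0.01% BSA, pH 7.5 Tris buffer. NADPH fluorescence (340/450 nm) read at 0 and 15 min.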

The target in test [8] is Phospholipid hydroperoxide glutathione peroxidase GPX4 (Homo sapiens) (UniProt P36969). The test is described as follows: Primary qHTS Assay for Inhibitors of Recombinant Selenoprotein Glutathione Peroxidase 4 (GPX4) (AID 1845192). Further: nearly all actives have a fitted effect of over 65% in size. Further: potency means the concentration at half of the fitted maximal effect. The following applies: outcome: dose series up to 50 µM unless noted. In outline:
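GR-coupled assay: recombinant GPX4 preincubated 30 min with compound at room temperature; final 200 nM GPX4, 1 mM GSH, 0.5 mM cumene hydroperoxide, 0.5 mM NADPH, 100 nM GR, 0.01% BSA, pH 7.5 Tris. NADPH fluorescence (340/450 nm) read at 0 and 15 min.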

Test [9] is described as follows: qHTS drug screen for cell cycle checkpoint inhibitors in PARPi-resistant BRCA-mutant ovarian cancer cell lines. (AID 1963452; calls by dose curve). The following applies: PEO1/OlaR viability, CellTiter-Glo luminescence, 96 h, stronger effect = lower value. In outline:
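PEO1, PEO4 and PEO1/OlaR ovarian cancer cells, 600 per well, exposed 96 h at 37C to a dilution series. Viability read by CellTiter-Glo luminescence, normalized to DMSO and empty wells; activity summarized as Z-AUC.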

The next test concerns OV90. The test is described as follows: Primary qHTS to identify gynecologic anti-cancer compounds using libraries of approved drugs and bioactive compounds (AID 1345084). Further: nearly all actives have a fitted effect of over 55% in size. Further: potency means the concentration at half of the fitted maximal effect. The following applies: Gynecologic cancer cell panel viability, ATPlite luminescence, 48 h; series mostly up to 57.5 µM. The essentials: as §1
Another test deals with C33A. The test is described as above. As to conditions: Gynecologic cancer cell panel viability, ATPlite luminescence, 48 h; series mostly up to 57.5 µM. The essentials: as §1
Test [10] relates to Zika virus NS2B-NS3 protease (unlinked complex). Kind of test: Primary screen GU Rhodamine qHTS for Zika virus inhibitors: Unlinked NS2B-NS3 protease assay (AID 1347159). Further: on the % scale 0 is the no-effect control and ±100 the full control effect; nearly all actives have a fitted effect of over 60% in size. The essentials:
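Noncovalent NS2B hydrophilic domain/NS3 protease complex (25 nM final) in 10 mM Tris-HCl pH 8.0, 0.01% Tween 20, preincubated 15 min with compounds (up to 114 microM), then 1.5 microM Rhodamine110 substrate. Fluorescence change over 15 min fitted to 4-parameter Hill.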

Test [11] in a line: Primary qHTS for inhibitors of nuclear receptor binding SET domain protein 2 (NSD2) in an RCH-ACV wild type WT cells (2C) (AID 1645877). Further: potency means the concentration at half of the fitted maximal effect; nearly all actives have a fitted effect of over 70% in size.
Test [12] in a line: P-glycoprotein substrates identified in KB-8-5-11 adenocarcinoma cell line, qHTS therapeutic library screen (AID 1346987). Further: potency means the concentration at half of the fitted maximal effect; nearly all actives have a fitted effect of over 65% in size. The essentials:
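Steps: plate 500 KB-8-5-11 cells/well in DMEM + 10% FCS (colchicine removed); pin compounds in dose-response; incubate 72 h, 37 degree C, 5% CO2; add CellTiter-Glo, 5 min; read luminescence.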

Setting [13] is: measured here: PEO1 parental Z-AUC.

Structures are written as SMILES. “And” between values parts separate entries of the source, which are not always exact repeats. Equal entries are not always repeated. Records with an inconclusive call do not appear. The source made the active and inactive calls. Unless noted, the call rests on the fitted dose curve; in most records, active means well fitted curve in the direction sought with a large enough effect; inconclusive means small, poorly fitted or top-dose-only effect, or another doubt; inactive means no such curve, though single readings can be large; an effect the other way counts as inactive or inconclusive.

Sequence of Glutathione peroxidase 1 (Homo sapiens) (P07203 whole entry, looked up): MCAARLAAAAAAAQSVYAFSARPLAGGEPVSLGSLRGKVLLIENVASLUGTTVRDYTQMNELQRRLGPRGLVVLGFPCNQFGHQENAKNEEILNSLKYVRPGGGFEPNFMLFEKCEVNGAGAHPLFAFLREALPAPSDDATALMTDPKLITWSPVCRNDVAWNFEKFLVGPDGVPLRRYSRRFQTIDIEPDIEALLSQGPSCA
Sequence of Phospholipid hydroperoxide glutathione peroxidase GPX4 (Homo sapiens) (P36969 whole entry, looked up): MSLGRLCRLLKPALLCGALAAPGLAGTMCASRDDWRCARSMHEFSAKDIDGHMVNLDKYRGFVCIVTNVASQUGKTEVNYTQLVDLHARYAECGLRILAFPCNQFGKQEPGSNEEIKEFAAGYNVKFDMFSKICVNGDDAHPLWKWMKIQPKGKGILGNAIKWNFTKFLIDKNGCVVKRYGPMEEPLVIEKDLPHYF

Regarding `N#Cc1ccc2c(c1)CCN(CCC1CCC(NC(=O)c3ccnc4ccccc34)CC1)C2` (configuration not stated), the Potency entry (in [1]; in test [2]; in test [3]; in [4]; with CASKI; in the test on Es-2) was “inactive” throughout. In addition, the Potency result in the test with HeLa, in the test on Hek293T, in the test with JEG-3 and in the test on Tov112D was “inactive” in each case.
For the compound `COC(=O)/C=C/C(=O)N(O)CCCCNCc1ccc(COC(=O)Nc2cccc3ccccc23)cc1`, the Potency result (in [1]; in test [7]; in test [8]; in test [2]; in [3]; with HeLa) was “inactive” throughout. Moreover, the Potency result in the test with JEG-3, with OV90 and in the test with Tov112D was “inactive” each time. Also, the result in test [5] was inactive. Also, in test [6], the Potency is 9.34 µM (active). Further, the Z-AUC in test [9] was 0.336 (inactive); in test [9] (setting [13]), 0.0181; in test [9] (measured here: PEO4 Z-AUC) it was 0.131.
`Cc1ccc2c(Nc3ccc(Cl)cc3)nccc2c1Nc1ncccc1-c1ncnc2nc[nH]c12`: the outcome in test [5] was inactive. The Potency in test [6] is 18.4 µM (active); in the test on OV90, 5.01 µM (active). Besides, the Potency result (in test [7]; in [8]; in test [2]; in test [4]; with C33A; in the test with HeLa) was “inactive” each time. In addition, the Potency result in the test with Hek293T and in the test with JEG-3 was “inactive” each time.
Regarding `C=C1C(=O)O[C@H]2[C@H]1[C@@H](OC(=O)/C(C)=C\C)C[C@]1(C)O[C@@H]1[C@H]1O[C@H]1C(=C)[C@H]2O`, the Potency entry in test [10], in test [1], in [7], in [8], in [2] and in [3] was “inactive” throughout. Further, the Potency entry (in test [4]; with HeLa; in the test on OV90) was “inactive” throughout. Also, in test [5], the result was inactive. Also, the figures for the Potency (in test [6]; in test [11]; in the test with Es-2) were 7.13 µM (active), 4.5 µM (active) and 11.2 µM (active), respectively.
In the case of `COc1ccc(-c2cc(C(O)C3CCCCN3)c3ccccc3n2)cc1` (configuration not stated), the Potency in test [12] is 20.6 µM (active); in test [6] it was 7.42 µM (active); in test [7] it was 20.2 µM (active); in test [8], 22.7 µM (active); with OV90, 31.6 µM (active). The Potency entry in test [1], in test [2] and in test [3] was “inactive” in each case. Further, in [5], the result was inactive. Further, the results for the Z-AUC in test [9], in test [9] (setting [13]) and in test [9] (measured here: PEO4 Z-AUC) were -0.506 (inactive), -0.864 and -0.334, respectively.
With `FC(F)(F)c1ccc(CNc2ccc(Cc3c[nH]c4ncccc34)cn2)cc1`, the outcome in [5] was inactive. For the same compound, the Potency in [6] was 16.3 µM (active) and 10.5 µM (active); in test [11], 14.5 µM (active) and 8.33 µM (active). The Potency result (in test [7]; in test [8]; in [2]; in test [3]; in the test on Es-2; in the test with JEG-3) was “inactive” each time. In the test with OV90, the Potency entry is “inactive”. The Z-AUC in [9] is -0.674 (inactive); in test [9] (setting [13]), -1.25; in [9] (measured here: PEO4 Z-AUC), -0.926.
As for `COc1ccc(NC(=O)N2CCc3c2ccc2ccccc32)cc1N1CCN(C)CC1`, the Potency result in [10], in test [1], in [7], in test [8], in test [2] and in [4] was “inactive” each time. The Potency result in the test on CASKI, with Es-2, in the test on HeLa, with Hek293T, with JEG-3 and in the test with OV90 was “inactive” each time. The Potency result with Tov112D is “inactive”. The result in test [5] was inactive. The Potency in [6] and in test [11] was 14.5 µM (active) each time.
On to `CN(C)CCCCCCNC(=O)c1cccc(-c2cc(O)c3ncccc3c2)c1`, for which the results for the Potency in test [12], in [6] and in test [11] were 8.2 µM (active), 11.5 µM (active) and 7.28 µM (active), respectively. Moreover, the Potency result (in test [1]; in [7]; in [8]; in test [2]; in [4]; with HeLa) was “inactive” each time. Also, the Potency result with JEG-3 and in the test with OV90 was “inactive” each time.
On to `CCOC(=O)CN[C@@H](C(=O)N1CC[C@H]1C(=O)NCc1ccc(/C(N)=N/O)cc1)C1CCCCC1`, for which the Potency result in test [7] and in [8] was “inactive” throughout.

The values are drawn from PubChem BioAssay (NCATS).
